# Laboratory results: the supplement of paper PMC8728848
# The sample as a whole holds a higher share of the strongest signals than the screen did.
# B1: LSL-150 (Laetiporus sulphureus), Q7Z8V1 (protein)
# chain: MTDIYIPPEGLYFRLLGFASRQVIFARNSPSPDVGLSPVNDQATDQYFSLIYGTGEHAGLYAIKSKATGKVLFSRRPAEPYVGQIDGDGRYPDNWFKIEPGKTYLSKYFRLVQPSTGTALVSRTHLQPYFWNHPQTEVFDDQYFTFLFEDHHHHHH
# Experiments:
# Assay in all cases: glycan array binding signal (z-score within array); higher = stronger binding
# Details in all cases: glycan notation: IUPAC condensed, linker removed
# [1] = target: Fuc(a1-2)Gal(b1-3)GalNAc(a1-3)[Fuc(a1-2)]Gal(b1-4)Glc
# Method in brief: (§1)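 The Consortium for Functional Glycomics database supplied 3228 glycan arrays, of which those lacking an available protein sequence were dropped. The binding signal, a within-array Z-score, was averaged across arrays of the same protein sequence and across linkers. Negative scores can be read as non-binding.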
# [2] = target: Fuc(a1-2)Gal(b1-4)GlcNAc(b1-3)[Fuc(a1-3)[Gal(b1-4)]GlcNAc(b1-6)]Gal(b1-4)Glc
# Method in brief: as §1
# [3] = target: Fuc(a1-2)Gal(b1-4)[Fuc(a1-3)]GlcNAc(b1-3)[Neu5Ac(a2-6)Gal(b1-4)GlcNAc(b1-6)]Gal(b1-4)Glc
# Method in brief: as §1
# [4] = target: Fuc(a1-2)[Gal(a1-3)]Gal(b1-3)GlcNAc
# Method in brief: as §1
# [5] = target: Fuc(a1-2)[Gal(a1-3)]Gal(b1-4)GlcNAc(b1-6)GalNAc
# Method in brief: as §1
# [6] = target: Fuc(a1-2)[GalNAc(a1-3)]Gal(b1-3)GalNAc(b1-3)Gal(a1-4)Gal(b1-4)Glc
# Method in brief: as §1
# [7] = target: Gal(a1-3)Gal(b1-4)GlcNAc(b1-2)Man
# Method in brief: as §1
# [8] = target: Gal(b1-3)GlcNAc(b1-3)Gal(b1-4)GlcNAc
# Method in brief: as §1
# [9] = target: Gal(b1-4)GlcNAc(b1-3)Gal(b1-3)GalNAc
# Method in brief: as §1
# [10] = target: Gal(b1-4)GlcNAc(b1-3)Gal(b1-4)GlcNAc(b1-3)Gal(b1-4)GlcNAc(b1-2)Man(a1-3)[Gal(b1-4)GlcNAc(b1-3)Gal(b1-4)GlcNAc(b1-3)Gal(b1-4)GlcNAc(b1-2)Man(a1-6)]Man(b1-4)GlcNAc(b1-4)[Fuc(a1-6)]GlcNAc
# Method in brief: as §1
# [11] = target: Gal(b1-4)GlcNAc(b1-3)Gal(b1-4)GlcNAc(b1-3)Gal(b1-4)GlcNAc(b1-2)[Gal(b1-4)GlcNAc(b1-3)Gal(b1-4)GlcNAc(b1-3)Gal(b1-4)GlcNAc(b1-6)]Man(a1-6)[Gal(b1-4)GlcNAc(b1-3)Gal(b1-4)GlcNAc(b1-3)Gal(b1-4)GlcNAc(b1-2)Man(a1-3)]Man(b1-4)GlcNAc(b1-4)[Fuc(a1-6)]GlcNAc
# Method in brief: as §1
# [12] = target: Gal(b1-4)GlcNAc(b1-3)Gal(b1-4)GlcNAc(b1-3)Gal(b1-4)GlcNAc(b1-3)Gal(b1-4)GlcNAc(b1-2)Man(a1-3)[Gal(b1-4)GlcNAc(b1-3)Gal(b1-4)GlcNAc(b1-3)Gal(b1-4)GlcNAc(b1-3)Gal(b1-4)GlcNAc(b1-2)Man(a1-6)]Man(b1-4)GlcNAc(b1-4)GlcNAc
# Method in brief: as §1
# [13] = target: Gal(b1-4)GlcNAc(b1-3)Gal(b1-4)GlcNAc(b1-3)Gal(b1-4)GlcNAc(b1-3)Gal(b1-4)GlcNAc(b1-2)Man(a1-3)[Gal(b1-4)GlcNAc(b1-3)Gal(b1-4)GlcNAc(b1-3)Gal(b1-4)GlcNAc(b1-3)Gal(b1-4)GlcNAc(b1-2)Man(a1-6)]Man(b1-4)GlcNAc(b1-4)[Fuc(a1-6)]GlcNAc
# Method in brief: as §1
# [14] = target: Gal(b1-4)GlcNAc(b1-3)Gal(b1-4)GlcNAc(b1-3)Gal(b1-4)GlcNAc(b1-3)Gal(b1-4)GlcNAc(b1-2)[Gal(b1-4)GlcNAc(b1-3)Gal(b1-4)GlcNAc(b1-3)Gal(b1-4)GlcNAc(b1-3)Gal(b1-4)GlcNAc(b1-6)]Man(a1-6)[Gal(b1-4)GlcNAc(b1-3)Gal(b1-4)GlcNAc(b1-3)Gal(b1-4)GlcNAc(b1-3)Gal(b1-4)GlcNAc(b1-2)Man(a1-3)]Man(b1-4)GlcNAc(b1-4)[Fuc(a1-6)]GlcNAc
# Method in brief: as §1
# [15] = target: Gal(b1-4)GlcNAc(b1-3)Gal(b1-4)GlcNAc(b1-3)Gal(b1-4)GlcNAc(b1-3)Gal(b1-4)GlcNAc(b1-3)Gal(b1-4)GlcNAc(b1-2)Man(a1-3)[Gal(b1-4)GlcNAc(b1-3)Gal(b1-4)GlcNAc(b1-3)Gal(b1-4)GlcNAc(b1-3)Gal(b1-4)GlcNAc(b1-3)Gal(b1-4)GlcNAc(b1-2)Man(a1-6)]Man(b1-4)GlcNAc(b1-4)GlcNAc
# Method in brief: as §1
# [16] = target: Gal(b1-4)GlcNAc(b1-3)Gal(b1-4)GlcNAc(b1-3)Gal(b1-4)GlcNAc(b1-3)Gal(b1-4)GlcNAc(b1-3)Gal(b1-4)GlcNAc(b1-2)Man(a1-3)[Gal(b1-4)GlcNAc(b1-3)Gal(b1-4)GlcNAc(b1-3)Gal(b1-4)GlcNAc(b1-3)Gal(b1-4)GlcNAc(b1-3)Gal(b1-4)GlcNAc(b1-2)Man(a1-6)]Man(b1-4)GlcNAc(b1-4)[Fuc(a1-6)]GlcNAc
# Method in brief: as §1
# [17] = target: Gal(b1-4)GlcNAc(b1-3)Gal(b1-4)GlcNAc(b1-3)Gal(b1-4)GlcNAc(b1-3)Gal(b1-4)GlcNAc(b1-3)Gal(b1-4)GlcNAc(b1-2)[Gal(b1-4)GlcNAc(b1-3)Gal(b1-4)GlcNAc(b1-3)Gal(b1-4)GlcNAc(b1-3)Gal(b1-4)GlcNAc(b1-3)Gal(b1-4)GlcNAc(b1-6)]Man(a1-6)[Gal(b1-4)GlcNAc(b1-3)Gal(b1-4)GlcNAc(b1-3)Gal(b1-4)GlcNAc(b1-3)Gal(b1-4)GlcNAc(b1-3)Gal(b1-4)GlcNAc(b1-2)Man(a1-3)]Man(b1-4)GlcNAc(b1-4)[Fuc(a1-6)]GlcNAc
# Method in brief: as §1
# [18] = target: Gal(b1-4)GlcNAc(b1-3)Gal(b1-4)GlcNAc(b1-3)Gal(b1-4)GlcNAc(b1-3)Gal(b1-4)GlcNAc(b1-3)Gal(b1-4)GlcNAc(b1-3)Gal(b1-4)GlcNAc(b1-2)Man(a1-3)[Gal(b1-4)GlcNAc(b1-3)Gal(b1-4)GlcNAc(b1-3)Gal(b1-4)GlcNAc(b1-3)Gal(b1-4)GlcNAc(b1-3)Gal(b1-4)GlcNAc(b1-3)Gal(b1-4)GlcNAc(b1-2)Man(a1-6)]Man(b1-4)GlcNAc(b1-4)GlcNAc
# Method in brief: as §1
# [19] = target: Gal(b1-4)GlcNAc(b1-3)Gal(b1-4)GlcNAc(b1-3)[Gal(b1-4)GlcNAc(b1-3)Gal(b1-4)GlcNAc(b1-6)]GalNAc
# Method in brief: as §1
# Gal3S(b1-4)Glc = target: Gal3S(b1-4)Glc
# Method in brief: as §1
# GalNAc(b1-3)Gal = target: GalNAc(b1-3)Gal
# Method in brief: as §1
# GalNAc(b1-4)GlcNAc6S = target: GalNAc(b1-4)GlcNAc6S
# Method in brief: as §1
# [20] = target: Glc(a1-6)Glc(a1-6)Glc(a1-6)Glc
# Method in brief: as §1
# [21] = target: GlcNAc(b1-2)Man(a1-3)[GlcNAc(b1-2)Man(a1-6)]Man(b1-4)GlcNAc(b1-4)GlcNAc
# Method in brief: as §1
# GlcNAc(b1-3)Gal = target: GlcNAc(b1-3)Gal
# Method in brief: as §1
# [22] = target: GlcNAc(b1-3)Gal(b1-4)GlcNAc(b1-3)Gal(b1-4)GlcNAc(b1-2)Man(a1-3)[GlcNAc(b1-3)Gal(b1-4)GlcNAc(b1-3)Gal(b1-4)GlcNAc(b1-2)Man(a1-6)]Man(b1-4)GlcNAc(b1-4)GlcNAc
# Method in brief: as §1
# [23] = target: GlcNAc(b1-3)Gal(b1-4)GlcNAc(b1-3)Gal(b1-4)GlcNAc(b1-3)Gal(b1-4)GlcNAc(b1-3)Gal(b1-4)GlcNAc(b1-2)Man(a1-3)[GlcNAc(b1-3)Gal(b1-4)GlcNAc(b1-3)Gal(b1-4)GlcNAc(b1-3)Gal(b1-4)GlcNAc(b1-3)Gal(b1-4)GlcNAc(b1-2)Man(a1-6)]Man(b1-4)GlcNAc(b1-4)GlcNAc
# Method in brief: as §1
# [24] = target: GlcNAc(b1-3)Gal(b1-4)GlcNAc(b1-3)Gal(b1-4)GlcNAc(b1-3)Gal(b1-4)GlcNAc(b1-3)Gal(b1-4)GlcNAc(b1-2)[GlcNAc(b1-3)Gal(b1-4)GlcNAc(b1-3)Gal(b1-4)GlcNAc(b1-3)Gal(b1-4)GlcNAc(b1-3)Gal(b1-4)GlcNAc(b1-6)]Man(a1-6)[GlcNAc(b1-3)Gal(b1-4)GlcNAc(b1-3)Gal(b1-4)GlcNAc(b1-3)Gal(b1-4)GlcNAc(b1-3)Gal(b1-4)GlcNAc(b1-2)Man(a1-3)]Man(b1-4)GlcNAc(b1-4)[Fuc(a1-6)]GlcNAc
# Method in brief: as §1
# Kdn(a2-3)Gal(b1-3)GalNAc = target: Kdn(a2-3)Gal(b1-3)GalNAc
# Method in brief: as §1
# Man(a1-3)[Man(a1-6)]Man = target: Man(a1-3)[Man(a1-6)]Man
# Method in brief: as §1
# [25] = target: Neu5Ac(a2-3)Gal(b1-3)[Neu5Ac(a2-6)]GalNAc
# Method in brief: as §1
# [26] = target: Neu5Ac(a2-3)Gal(b1-4)[Fuc(a1-3)]GlcNAc(b1-6)[Neu5Ac(a2-3)Gal(b1-3)]GalNAc
# Method in brief: as §1
# [27] = target: Neu5Ac(a2-3)GalNAc(b1-4)GlcNAc
# Method in brief: as §1
# [28] = target: Neu5Ac(a2-6)Gal(b1-4)GlcNAc(b1-2)Man(a1-3)[Neu5Ac(a2-6)Gal(b1-4)GlcNAc(b1-2)Man(a1-6)]Man(b1-4)GlcNAc(b1-4)[Fuc(a1-6)]GlcNAc
# Method in brief: as §1
# [29] = target: Neu5Ac(a2-6)Gal(b1-4)GlcNAc(b1-3)Gal(b1-4)GlcNAc
# Method in brief: as §1
# [30] = target: Neu5Ac(a2-6)Gal(b1-4)GlcNAc(b1-6)GalNAc
# Method in brief: as §1
# [31] = target: Neu5Ac(a2-6)Gal(b1-4)GlcNAc(b1-6)[Gal(b1-3)]GalNAc
# Method in brief: as §1
# Neu5Gc(a2-3)Gal(b1-4)Glc = target: Neu5Gc(a2-3)Gal(b1-4)Glc
# Method in brief: as §1
# [32] = target: Neu5Gc(a2-6)Gal(b1-4)GlcNAc
# Method in brief: as §1
# [33] = target: Neu5Gc(a2-8)Neu5Gc(a2-3)Gal(b1-4)GlcNAc(b1-3)Gal(b1-4)GlcNAc
# Method in brief: as §1
binder,measurement,setting,value
B1,glycan array binding signal (z-score),[1],-0.208
same,glycan array binding signal (z-score),[2],-0.2
same,glycan array binding signal (z-score),[3],-0.204
same,glycan array binding signal (z-score),[4],-0.206
same,glycan array binding signal (z-score),[5],-0.207
same,glycan array binding signal (z-score),[6],-0.209
same,glycan array binding signal (z-score),[7],-0.208
same,glycan array binding signal (z-score),[8],-0.124
same,glycan array binding signal (z-score),[9],-0.205
same,glycan array binding signal (z-score),[10],5.23
same,glycan array binding signal (z-score),[11],5.29
same,glycan array binding signal (z-score),[12],5.88
same,glycan array binding signal (z-score),[13],6.24
same,glycan array binding signal (z-score),[14],6.23
same,glycan array binding signal (z-score),[15],5.44
same,glycan array binding signal (z-score),[16],6.16
same,glycan array binding signal (z-score),[17],6.2
same,glycan array binding signal (z-score),[18],5.13
same,glycan array binding signal (z-score),[19],0.034
same,glycan array binding signal (z-score),Gal3S(b1-4)Glc,-0.196
same,glycan array binding signal (z-score),GalNAc(b1-3)Gal,-0.207
same,glycan array binding signal (z-score),GalNAc(b1-4)GlcNAc6S,-0.203
same,glycan array binding signal (z-score),[20],-0.207
same,glycan array binding signal (z-score),[21],-0.205
same,glycan array binding signal (z-score),GlcNAc(b1-3)Gal,-0.195
same,glycan array binding signal (z-score),[22],0.937
same,glycan array binding signal (z-score),[23],5.26
same,glycan array binding signal (z-score),[24],7.09
same,glycan array binding signal (z-score),Kdn(a2-3)Gal(b1-3)GalNAc,-0.201
same,glycan array binding signal (z-score),Man(a1-3)[Man(a1-6)]Man,-0.2
same,glycan array binding signal (z-score),[25],-0.208
same,glycan array binding signal (z-score),[26],-0.203
same,glycan array binding signal (z-score),[27],-0.213
same,glycan array binding signal (z-score),[28],-0.208
same,glycan array binding signal (z-score),[29],-0.079
same,glycan array binding signal (z-score),[30],-0.203
same,glycan array binding signal (z-score),[31],-0.194
same,glycan array binding signal (z-score),Neu5Gc(a2-3)Gal(b1-4)Glc,-0.205
same,glycan array binding signal (z-score),[32],-0.206
same,glycan array binding signal (z-score),[33],-0.196
